Data taken from PubChem BioAssay (NCATS).
Unmarked numbers belong to inactive results. Records with an inconclusive call do not appear. Activity calls are given as the source filed them. Unless noted, calls come from the whole dose curve; as a rule, active = well fitted curve in either direction with a large enough effect (not every such curve was filed as active); inconclusive = small, poorly fitted or top-dose-only effect, or another doubt; inactive = flat fitted curve, though single readings scatter.

Columns and labels:
[1] = AP1 Signaling Pathway (AID 357); details: ME-180 AP-1-bla reporter, EGF-induced, beta-lactamase ratio, 5 h; at 17.2 µM (top of the series) unless noted;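 note: ME-180 reporter cells stimulated with EGF at its EC50 level; % is set by controls: 0 for no effect and ±100 for the full control effect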
Method in brief: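 In this screen, ME-180 cells in Opti-MEM with 0.5% dialyzed FBS received EC50 EGF and compound titrations for 5 h. AP-1 reporter beta-lactamase was detected via CCF4 ratio, giving AC50 for positive and negative modulators.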

[2] = NFAT Signaling Pathway (AID 444); details: Jurkat NFAT-bla M1, carbachol, beta-lactamase ratio, 5 h; at 17.2 µM (top of the series) unless noted;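 note: carbachol stimulus at about its EC50 of 1 µM final; % is set by controls: 0 for no effect and ±100 for the full control effect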
Method in brief: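 Jurkat cells with NFAT-driven β-lactamase reporter and co-expressed M1 receptor, stimulated with carbachol (final 1 uM, ~EC50), compound titration, 5 h at 37 °C. CCF4 loaded 1 h at RT; 460/530 nm ratio gave %activity and AC50.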

[3] = Stat Signaling Pathway (AID 446); details: ME-180 (cervical carcinoma) SIE beta-lactamase reporter, IL-6 stimulated, 5 h; at 17.2 µM (top of the series) unless noted;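 note: ME-180 cervical cancer cells given 40 pM IL-6 alongside compound; SIE-controlled beta-lactamase reporter measured as 460/530 nm FRET emission ratio; % is set by controls: 0 for no effect and ±100 for the full control effect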
Method in brief: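 FRET read-out (405 nm excitation, 460/530 nm emission) of a beta-lactamase reporter under a STAT-inducible element in ME-180 cervical carcinoma cells. Cells with compound receive 40 pM IL-6 for 5 h. Values are normalised to AC90 stimulation and AC90 JAK-inhibitor controls.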

[4] = target: Glucocorticoid receptor (Homo sapiens) (UniProt P04150); test: GR-GFP Redistribution (AID 450;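 active = compounds whose dose series gives a full or clear partial fitted curve of increased nuclear translocation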; note: potency is the fitted concentration of half-maximal effect)
Sequence of Glucocorticoid receptor (Homo sapiens) (P04150 whole entry, looked up): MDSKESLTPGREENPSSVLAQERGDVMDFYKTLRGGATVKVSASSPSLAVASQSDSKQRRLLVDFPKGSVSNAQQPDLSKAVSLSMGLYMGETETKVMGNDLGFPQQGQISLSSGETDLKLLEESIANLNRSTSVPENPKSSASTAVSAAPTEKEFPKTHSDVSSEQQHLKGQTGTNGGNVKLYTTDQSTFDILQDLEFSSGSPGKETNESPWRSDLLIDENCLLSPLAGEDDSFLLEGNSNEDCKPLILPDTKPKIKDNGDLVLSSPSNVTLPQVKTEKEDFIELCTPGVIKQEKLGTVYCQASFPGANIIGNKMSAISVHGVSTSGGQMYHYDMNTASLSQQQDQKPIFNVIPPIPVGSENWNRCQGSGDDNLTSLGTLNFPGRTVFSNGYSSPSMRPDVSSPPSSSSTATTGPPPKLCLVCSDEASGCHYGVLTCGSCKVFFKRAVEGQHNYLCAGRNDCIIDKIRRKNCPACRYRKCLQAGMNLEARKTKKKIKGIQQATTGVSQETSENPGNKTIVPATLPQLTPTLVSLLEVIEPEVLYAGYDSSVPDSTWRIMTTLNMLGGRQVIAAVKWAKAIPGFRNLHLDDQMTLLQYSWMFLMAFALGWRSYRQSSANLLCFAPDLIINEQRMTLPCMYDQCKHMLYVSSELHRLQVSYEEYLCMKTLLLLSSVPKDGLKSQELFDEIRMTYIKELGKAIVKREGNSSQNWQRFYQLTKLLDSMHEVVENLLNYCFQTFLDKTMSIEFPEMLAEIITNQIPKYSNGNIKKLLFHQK

SMILES	activity change, negative = inhibition [1] [%]	activity change, negative = inhibition [2]	activity, negative = inhibition [3] [%]	Potency [4] [µM]
C/C(NC(=O)c1ccccc1F)=C1\C(=O)C[C@@H]2[C@H]1C2(C)C	-12.1	-24.9%	-6.06	> 20.6
COc1ccccc1N1CCN(C2CCN(C(=O)c3cc(OC)c(OC)c(OC)c3)CC2)CC1	12.5	4.07%	10.4	> 20.6
O=C(O)CCCC(=O)Nc1ccn(-c2ccccc2)n1	1.68	-4.19%	0.897	> 20.6
CC(C(=O)N1CCCCC1)N1C(=O)c2ccccc2C1=O (centres undefined)	0.952	8.42%	3.42	> 20.6
CCCc1nc2n[nH]c(N)c2c2c1CCCC2	6.52	-0.387%	12.6	> 20.6
COc1ccc(C2/C(=C(/O)c3cnn(-c4ccccc4)c3C)C(=O)C(=O)N2CCN(C)C)cc1OC (centres undefined)	-0.291	18.7%	-4.43	> 20.6
COc1ccc(CN2CCC(=O)NC2=O)cc1	9.75	-0.653%	9.56	> 20.6
CCCOc1cccc(C2/C(=C(/O)c3ccccc3)C(=O)C(=O)N2CCN(C)C)c1 (centres undefined)	5.11	24.1%	0.936	> 20.6
O=C(CCC(=O)CCN1CCCCC1)CCN1CCCCC1	13.9	-120% (active)	1.96	> 20.6
COc1ccc(C2(CN(C(C)=O)C(C)=O)CCCC2)cc1OC	4.19	4.27%	1.89	> 20.6
Cc1c(C=NCCOCc2ccccc2)cnn1C	-2.81	-4.41%	12.4	> 20.6
Cn1cccc1/C=N/n1cnnc1	-2.1	-1.22%	4.51	> 20.6
C=C(c1ccc(OCCO)cc1)c1ccc(OCCO)cc1	-5.64	-1.3%	-3.23	> 20.6
Nc1nnnn1/N=C/c1cccc(Oc2ccccc2)c1	-4.47	-18.6%	10.9	> 20.6
COC(=O)c1ccc(Nc2cc(C)nc(-c3ccccc3O)n2)cc1	15.3	-10.8%	-5.42	> 20.6
Cc1cccc2c1NC(C)CC2C (centres undefined)	9.08	11.8%	13.3	> 20.6
CCOC(=O)C1CCN(c2ncnc3c2cnn3-c2ccc(Cl)cc2)CC1	0.357	-16.1%	4.03	> 20.6
c1ccc(-n2ncc3c(N4CCCC4)ncnc32)cc1	-17.5	14.9%	-6.73	> 20.6
Cc1nc2ccccc2cc1O	13.6	7.71%	5.42	> 20.6
CCNC(=O)Nn1c(C)nnc1C	15.4	-5.86%	6.6	> 20.6
CCCCC(CCC(=O)Nc1ccc(C(=O)OC)cc1)C(=O)O (centres undefined)	9.55	7.48%	8.56	> 20.6
COc1ccccc1-c1cc(-c2cc(Cl)ccc2O)n[nH]1	5.68	2.8%	8.92	> 20.6
COc1ccc2nc(/N=C(\N)NC(=O)C(C)(C)C)nc(C)c2c1	1.33	0.865%	0.61	> 20.6
COc1cc(C)nc(Oc2ccc(=O)n(C)n2)n1	8.82	-8.27%	1.84	> 20.6
CCOC(=O)Cn1nc(C)c2ccccc2c1=O	5.31	3.38%	-2.19	> 20.6
CC1(C)Cc2c(c(-c3ccccc3)nc(N3CCCC3)c2C(N)=O)CO1	0.989	-18.8%	0.41	> 20.6
